Assay [1] is described as follows: NCI Yeast Anticancer Drug Screen. Data for the rad50 strain (AID 155).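 Note: 0% = growth of vehicle-only cultures of the same strain.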 The conditions noted are these: S. cerevisiae rad50 strain growth inhibition; at 50.0 µM; hits give high values. In outline: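 Genetically altered yeast (DNA repair pathway); compound treatment; growth inhibition vs vehicle ctrl.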
A short description of assay [2]: NCI Yeast Anticancer Drug Screen. Data for the mec2-1 strain (AID 157). The conditions noted are these: S. cerevisiae mec2-1 strain, at 50.0 µM, hits give high values. In outline:
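Cells of the genetically defined mec2-1 yeast strain are incubated with test compound. Inhibition of growth is calculated against vehicle-treated controls.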

Assay [3] can be described thus: NCI Yeast Anticancer Drug Screen. Data for the sgs1 mgt1 strain (AID 161).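 Note: 0% = growth of cultures given vehicle only.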 To be noted: S. cerevisiae sgs1 mgt1 strain, at 50.0 µM, hits give high values. The essentials: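 Read-out: growth inhibition vs vehicle controls. Cells: mutant yeast strain deficient in DNA damage repair.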
A short description of assay [4]: NCI Yeast Anticancer Drug Screen. Data for the cln2 rad14 strain (AID 165).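 Note: 0% = growth equal to vehicle treated cultures.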 To be noted: S. cerevisiae cln2 rad14 strain, at 50.0 µM, hits give high values. In outline:
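The screen exposed genetically defined yeast (cln2 rad14) to test compounds and scored growth inhibition relative to vehicle-treated controls.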

Assay [5] can be described thus: NCI Yeast Anticancer Drug Screen. Data for the bub3 strain (AID 167). The conditions noted are these: S. cerevisiae bub3 mutant strain, at 50.0 µM, hits give high values. In outline:
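Yeast carrying a defined mutation is treated with each compound, and growth is compared with that of vehicle-exposed cells to give inhibition.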

Assay [6] in a line: NCI Yeast Anticancer Drug Screen. Data for the mlh1 rad18 strain (AID 175). The conditions noted are these: S. cerevisiae mlh1 rad18 strain growth inhibition; at 50.0 µM; hits give high values. The essentials:
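Compound-treated yeast growth, normalised to vehicle controls. Strain bears defined DNA repair mutations.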

The panel holds about 79,000 compounds, 15% with a hit somewhere; the sample as a whole holds those more often. A number with no mark means an inactive call. The source made the active and inactive calls. Cut-off read from the data, not from the text of the source: active = growth inhibition above about 70%; inactive = the rest.

For `C/C(=N\NC(=O)c1ccncc1)c1cccc(Br)c1`, the growth inhibition in assay [1] is 12%; in assay [2] it was 13.9%; in assay [3] it was 5.35%; in assay [4] it was 6.6%; in assay [5], 5.35%; in assay [6], 11.8%.

As for `CCN(CC)C(=O)C(C(=O)OC)c1ccccc1` (stereo unspecified), the growth inhibition in assay [1] is -4.6%; in assay [2], -9.75%; in assay [3], 7.8%; in assay [4], -27.6%; in assay [5] it was 10%; in assay [6], 7.1%.

With `CCOC(=O)CCc1cn2cc(Br)nc(OC)c2n1`, the growth inhibition in assay [1] was -18.6%; in assay [2], -38%; in assay [3], 14.6%; in assay [4], 19.9%; in assay [5], 3.7%; in assay [6] it was -13.6%.

As to `CSc1cc2c(cc1NC(C)=O)Cc1ccccc1-2`, the growth inhibition in assay [1] was 13.4%; in assay [2] it was -3.75%; in assay [3], 0.6%; in assay [4], 10.5%; in assay [5], 9.15%; in assay [6], -13.4%.

For `CO/[N+]([O-])=C\C(=O)N/C=C/C(=O)O`, the growth inhibition in assay [1] is 19.1%; in assay [2], 5.85%; in assay [3] it was 7.3%; in assay [4], 18.7%; in assay [5], 23.6%; in assay [6], 15.2%.

For the molecule `Cc1ccc(C(=Nc2ccccc2)N=S(c2ccccc2)c2ccccc2)cc1`, the growth inhibition in assay [1] is -2.2%; in assay [2] it was 5.6%; in assay [3] it was -19%; in assay [4] it was -16.1%; in assay [5], 2.55%; in assay [6], -30.6%.

For the molecule `Cc1ccc(S(=O)(=O)NNS(=O)(=O)c2ccc(C)cc2)cc1`, the growth inhibition in assay [1] is 5%; in assay [2], 9.6%; in assay [3], 26.9%; in assay [4], -5.95%; in assay [5], 12.7%; in assay [6] it was 17.2%.

Consider `O=S(=O)(O)c1ccc(Nc2ccnc3cc(Cl)ccc23)cc1`, for which the growth inhibition in assay [1] is -21.4%; in assay [2], -32.1%; in assay [3], -39.8%; in assay [4] it was -3.9%; in assay [5] it was -29.1%; in assay [6], -10%.

For the molecule `O=S(=O)(/N=C(Cl)/C(Cl)=N/S(=O)(=O)c1ccccc1)c1ccccc1`, the growth inhibition is 15.3% in assay [1]; -1.65% in assay [2]; 22.7% in assay [3]; -9.9% in assay [4]; -0.1% in assay [5]; 5.3% in assay [6].

With `CC(=O)Nc1cc(NC(C)=O)c(N=O)c(NC(C)=O)n1`, the growth inhibition is -19.5% in assay [1]; -13.2% in assay [2]; -0.7% in assay [3]; -3.45% in assay [4]; -15.8% in assay [5]; 7.35% in assay [6].

Consider `CCc1ccccc1NC(=O)NCC(C)C`, for which the growth inhibition was -7.65% in assay [1]; -20.3% in assay [2]; 5.85% in assay [3]; -3.8% in assay [4]; 2.7% in assay [5]; -4.35% in assay [6].

Turning to `C=CC[N+](CCO)(CCO)CCCCCCCCCCCCCCCCCC`, the growth inhibition was 98.4% (active) in assay [1]; 99% (active) in assay [2]; 99.2% (active) in assay [3]; 96.1% (active) in assay [4]; 98.5% (active) in assay [5]; 97.8% (active) in assay [6].

For `CCc1c(Cc2[nH]c(Cc3[nH]c(C=O)c(C)c3CC)c(CC)c2CC)[nH]c(C=O)c1C`, the growth inhibition was 5.25% in assay [1]; -7.5% in assay [2]; -5.85% in assay [3]; -45.9% in assay [4]; -0.75% in assay [5]; -8.75% in assay [6].

With `CNC(=O)OCc1c(COC(=O)NC)c(-c2ccsc2)n2c1CCC2`, the growth inhibition in assay [1] is 17.5%; in assay [2] it was 13.6%; in assay [3] it was 37.1%; in assay [4] it was -5.6%; in assay [5], -22.4%; in assay [6] it was 8.25%.

For `N#CC1=C(N)C(c2ccccc2)(c2ccccc2)CC1`, the growth inhibition was 30.4% in assay [1]; 29.6% in assay [2]; 8.15% in assay [3]; -0.45% in assay [4]; 0.4% in assay [5]; 35.7% in assay [6].

On to `CCN(CC)C(=O)COc1ccc(Cl)cc1C(C)C`, for which the growth inhibition was -17.9% in assay [1]; -16.8% in assay [2]; 1.35% in assay [3]; -2.45% in assay [4]; 14.9% in assay [5]; -31.4% in assay [6].

With `O=C(CCc1ccco1)CCc1ccco1`, the growth inhibition in assay [1] is 7.6%; in assay [2], -3.35%; in assay [3], 5.45%; in assay [4] it was -9.05%; in assay [5] it was -3.5%; in assay [6] it was -0.6%.

For `CC(C)N(C)c1ncnc2c1cnn2C`, the growth inhibition was -1.55% in assay [1]; -2.85% in assay [2]; -3.95% in assay [3]; -14.8% in assay [4]; 1.75% in assay [5]; -14% in assay [6].

`C[N+](C)(C)CC(=O)N/N=C(/Cc1nc2ccc([N+](=O)[O-])cc2[nH]c1=O)C(=O)Nc1cc(C(F)(F)F)ccc1Cl`: the growth inhibition in assay [1] was -13.2%; in assay [2], 3.7%; in assay [3], 3.35%; in assay [4] it was 8.55%; in assay [5], -5.4%; in assay [6], 16.2%.

Regarding `CC(NC(=O)CNC(=O)CN)C(N)=O` (stereo unspecified), the growth inhibition in assay [1] is -23.9%; in assay [2], -0.65%; in assay [3], -17.1%; in assay [4], 5.9%; in assay [5], 8.25%; in assay [6] it was -17.2%.

For the molecule `C=CCO[Si](C=C)(OCC=C)OCC=C`, the growth inhibition in assay [1] is 31.8%; in assay [2], -10.9%; in assay [3], -5.35%; in assay [4] it was 10.7%; in assay [5], 9.6%; in assay [6] it was -3.95%.

For the origin of these results see PubChem BioAssay (NCI).
